Consider 1 molecule from the supplement of paper PMC8728848.

This is one part of a sample in which the strongest signals are shown more often than they occur.

Holding throughout (assay): glycan array binding signal (z-score within array); higher = stronger binding
Conditions in all cases: glycan notation: IUPAC condensed, linker removed

The target in assay [1] is GlcNAc(b1-3)Gal(b1-4)GlcNAc(b1-3)Gal(b1-4)GlcNAc(b1-3)Gal(b1-4)GlcNAc(b1-2)Man(a1-3)[GlcNAc(b1-3)Gal(b1-4)GlcNAc(b1-3)Gal(b1-4)GlcNAc(b1-3)Gal(b1-4)GlcNAc(b1-2)Man(a1-6)]Man(b1-4)GlcNAc(b1-4)[Fuc(a1-6)]GlcNAc. In outline:
(§1)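 Negative Z-scores can be read as non-binding. The Z-score is calculated within each array and then averaged across arrays of one protein sequence at different concentrations or buffers and across linkers. Arrays, 3228 in all, were curated from the Consortium for Functional Glycomics database and kept only where the protein sequence was available.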

The target of assay [2] is GlcNAc(b1-3)Gal(b1-4)GlcNAc(b1-3)Gal(b1-4)GlcNAc(b1-3)Gal(b1-4)GlcNAc(b1-2)[GlcNAc(b1-3)Gal(b1-4)GlcNAc(b1-3)Gal(b1-4)GlcNAc(b1-3)Gal(b1-4)GlcNAc(b1-6)]Man(a1-6)[GlcNAc(b1-3)Gal(b1-4)GlcNAc(b1-3)Gal(b1-4)GlcNAc(b1-3)Gal(b1-4)GlcNAc(b1-2)Man(a1-3)]Man(b1-4)GlcNAc(b1-4)[Fuc(a1-6)]GlcNAc. In outline: as §1
The next assay has as its target GlcNAc(b1-4)GlcNAc. In outline: as §1
Assay [3] concerns the target GlcNAc(b1-4)[GlcNAc(b1-6)]GalNAc. In a few lines: as §1
The target in assay [4] is GlcNAc(b1-6)Gal(b1-4)GlcNAc. In outline: as §1
Assay [5] deals with Man(a1-2)Man(a1-2)Man(a1-6)[Man(a1-3)]Man. In outline: as §1
Assay [6] concerns the target Man(a1-3)[Man(a1-6)]Man(b1-4)GlcNAc(b1-4)GlcNAc. In a few lines: as §1
For a further assay, the target named is Man(b1-4)GlcNAc. In a few lines: as §1
The next assay addresses Neu5Ac(a2-3)Gal. In a few lines:
as §1

For assay [7], the target named is Neu5Ac(a2-3)Gal(b1-3)GalNAc6S. In outline: as §1
Assay [8] concerns the target Neu5Ac(a2-3)Gal(b1-3)GlcNAc(b1-3)Gal(b1-4)GlcNAc. In a few lines:
as §1

The target in assay [9] is Neu5Ac(a2-3)Gal(b1-4)GlcNAc(b1-2)Man(a1-3)[Neu5Ac(a2-6)Gal(b1-4)GlcNAc(b1-2)Man(a1-6)]Man(b1-4)GlcNAc(b1-4)GlcNAc. In outline:
as §1

Assay [10] deals with Neu5Ac(a2-3)Gal(b1-4)GlcNAc(b1-3)Gal(b1-4)GlcNAc(b1-2)Man(a1-3)[Neu5Ac(a2-3)Gal(b1-4)GlcNAc(b1-3)Gal(b1-4)GlcNAc(b1-2)Man(a1-6)]Man(b1-4)GlcNAc(b1-4)GlcNAc. In a few lines:
as §1

In assay [11] the target is Neu5Ac(a2-3)Gal(b1-4)[Fuc(a1-3)]GlcNAc(b1-2)Man. In outline:
as §1

Another assay has as its target Neu5Ac(a2-8)Neu5Ac. In a few lines:
as §1

Assay [12] has as its target Neu5Ac(a2-8)Neu5Ac(a2-8)Neu5Ac. In a few lines: as §1
Assay [13] deals with Neu5Gc(a2-3)Gal(b1-4)GlcNAc. In outline:
as §1

B1: Epf (Streptococcus pyogenes) (protein)
chain: GDHGPEFNGVMVVKAAEAEELPDDLMNFKGTWEVSADGSSGRFFSKGATDSYVFHLIPAKDVKKPGWREHNEVKDSYIKIDKQSIAARYKTSTTAPYSVAFKVNTKSLIKDHDYKITFEQGQIASGITVDYRIGSAFNKTTDDSFKISDESKYASNVKIEGEEQGFKQREQGDKTISFRTLKEGPMSLVLLSKVEKKPQGDLDVEFKNLKIIDVTNPSQLDKGVAYVGNKNVQLTLKSDDGRTNFEGDEISLFNSRGELLQTVTVTKDQQNPISITLSEDQAKSLKNKEKLKVSIKQKQSKKTSKDFFFEVGIDPKVEAKQKEKLLELDKVKKQIEDSINGDAWLPEKPVDLQGDHGLSAWSHPQFEK
Turning to B1, the “glycan array binding signal (z-score)” value was 2.18 in [1]; 2.85 in assay [2]; -1.32 in the assay with GlcNAc(b1-4)GlcNAc; 3.11 in assay [3]; -0.433 in assay [4]; 1.01 in assay [5]. The “glycan array binding signal (z-score)” value in assay [6] is 0.659; in the assay with Man(b1-4)GlcNAc, -0.471; in the assay with Neu5Ac(a2-3)Gal, -0.169; in [7] it was 1.65; in assay [8] it was -1.25; in assay [9], -0.643. In addition, the “glycan array binding signal (z-score)” value is 1.33 in assay [10]; -1.48 in assay [11]; 0.246 in the assay with Neu5Ac(a2-8)Neu5Ac; -0.377 in [12]; 0.422 in [13].
